For one sequence, binding signal results are on record in article PMC7862700, “An all-to-all approach to the identification of sequence-specific readers for epigenetic DNA modifications on cytosine”.

Assay in all cases: DAPPL (digital affinity profiling via proximity ligation, sequencing); 10 mM Tris-HCl pH 7.5, 50 mM NaCl, 1 mM DTT, 4% glycerol, room temperature, 30 min; GST-TFs on glutathione beads, 16-mer random dsDNA library, 0.1% formaldehyde crosslink after washing; high values mean tight binding
One assay addresses T1, FEV (Homo sapiens, UniProt Q99581 1-238).
T1 sequence: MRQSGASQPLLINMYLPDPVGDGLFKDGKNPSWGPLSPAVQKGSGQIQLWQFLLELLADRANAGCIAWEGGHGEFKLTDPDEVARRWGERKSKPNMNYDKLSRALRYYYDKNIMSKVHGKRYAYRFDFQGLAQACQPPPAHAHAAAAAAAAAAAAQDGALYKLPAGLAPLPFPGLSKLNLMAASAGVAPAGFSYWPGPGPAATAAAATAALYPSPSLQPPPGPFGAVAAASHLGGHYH
Particulars: protein: recombinant; tags: N-terminal GST; dsDNA, one strand shown. In short, it runs like this:
(§1)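 Human transcription factors fused to GST were expressed in yeast, captured on glutathione beads, given DNA barcodes and pooled with a GST-only negative control. Pools were incubated with 200 nmole of a 16-mer random double-stranded DNA library in Tris/NaCl/DTT/glycerol buffer at room temperature for 30 min. They were then washed, crosslinked with 0.1% formaldehyde, proximity-ligated (BsaI/T4 ligase, 1 h, 37 °C), PCR-amplified and sequenced on an Illumina NextSeq500. Binding signal is each 6-mer's read frequency for a factor divided by its frequency for the GST control.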

A further assay addresses ETV5 (Homo sapiens, UniProt P41161 1-510). The note with it: protein: recombinant; tags: N-terminal GST; dsDNA, one strand shown. In outline:
as §1

Another assay has as its target HSF1 (Homo sapiens, UniProt Q00613 1-529). The note with it: protein: recombinant; tags: N-terminal GST; chain copies: 3; dsDNA, one strand shown. In short, it runs like this:
as §1

A further assay has as its target T2, SPIC (Homo sapiens, UniProt Q8N5J4 1-248).
T2 sequence: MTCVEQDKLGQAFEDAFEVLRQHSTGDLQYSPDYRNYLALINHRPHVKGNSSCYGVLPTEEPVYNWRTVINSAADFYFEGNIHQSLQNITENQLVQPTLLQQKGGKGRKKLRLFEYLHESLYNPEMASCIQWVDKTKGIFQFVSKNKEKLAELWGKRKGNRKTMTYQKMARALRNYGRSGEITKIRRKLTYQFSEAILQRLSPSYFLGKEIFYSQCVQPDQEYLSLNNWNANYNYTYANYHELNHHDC
The note with it: protein: recombinant; tags: N-terminal GST; dsDNA, one strand shown. In outline: as §1

Another assay deals with ELF4 (Homo sapiens, UniProt Q99607 1-663). The note with it: protein: recombinant; tags: N-terminal GST; dsDNA, one strand shown. In outline: as §1
Chain of ELF4 (Q99607 whole entry): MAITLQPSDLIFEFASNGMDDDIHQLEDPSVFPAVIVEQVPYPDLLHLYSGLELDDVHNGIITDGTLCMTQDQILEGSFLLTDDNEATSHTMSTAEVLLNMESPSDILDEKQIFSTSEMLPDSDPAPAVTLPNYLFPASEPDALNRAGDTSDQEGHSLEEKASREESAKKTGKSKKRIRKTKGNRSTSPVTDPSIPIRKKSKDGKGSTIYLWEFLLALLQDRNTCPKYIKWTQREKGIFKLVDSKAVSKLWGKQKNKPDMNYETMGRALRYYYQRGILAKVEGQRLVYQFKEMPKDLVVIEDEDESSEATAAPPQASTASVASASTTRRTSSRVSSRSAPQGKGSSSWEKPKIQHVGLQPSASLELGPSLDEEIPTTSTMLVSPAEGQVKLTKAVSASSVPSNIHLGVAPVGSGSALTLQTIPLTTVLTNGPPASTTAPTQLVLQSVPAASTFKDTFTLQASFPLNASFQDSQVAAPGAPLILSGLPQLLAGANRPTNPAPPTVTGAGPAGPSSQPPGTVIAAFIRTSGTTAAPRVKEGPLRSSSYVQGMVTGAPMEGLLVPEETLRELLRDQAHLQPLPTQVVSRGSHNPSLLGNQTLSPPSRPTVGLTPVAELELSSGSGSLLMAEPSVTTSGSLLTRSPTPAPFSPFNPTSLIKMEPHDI
Another assay addresses T3, ELK4 (Homo sapiens, UniProt P28324-2 1-405).
T3 sequence: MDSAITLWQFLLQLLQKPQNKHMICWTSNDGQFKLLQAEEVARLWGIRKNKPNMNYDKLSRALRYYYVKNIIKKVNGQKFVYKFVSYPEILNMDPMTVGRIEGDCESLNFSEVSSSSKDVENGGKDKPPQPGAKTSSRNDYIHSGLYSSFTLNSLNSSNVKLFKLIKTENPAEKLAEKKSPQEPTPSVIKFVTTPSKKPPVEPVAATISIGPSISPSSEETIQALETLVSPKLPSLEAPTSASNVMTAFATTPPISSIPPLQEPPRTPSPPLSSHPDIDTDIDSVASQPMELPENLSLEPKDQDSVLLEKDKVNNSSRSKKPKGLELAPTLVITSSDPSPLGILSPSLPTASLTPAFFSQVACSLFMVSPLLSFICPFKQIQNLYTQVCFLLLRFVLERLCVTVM
Particulars: protein: recombinant; tags: N-terminal GST; dsDNA, one strand shown. In outline:
as §1

For a further assay, the target named is T4, ETV2 (Homo sapiens, UniProt O00321 1-342).
T4 sequence: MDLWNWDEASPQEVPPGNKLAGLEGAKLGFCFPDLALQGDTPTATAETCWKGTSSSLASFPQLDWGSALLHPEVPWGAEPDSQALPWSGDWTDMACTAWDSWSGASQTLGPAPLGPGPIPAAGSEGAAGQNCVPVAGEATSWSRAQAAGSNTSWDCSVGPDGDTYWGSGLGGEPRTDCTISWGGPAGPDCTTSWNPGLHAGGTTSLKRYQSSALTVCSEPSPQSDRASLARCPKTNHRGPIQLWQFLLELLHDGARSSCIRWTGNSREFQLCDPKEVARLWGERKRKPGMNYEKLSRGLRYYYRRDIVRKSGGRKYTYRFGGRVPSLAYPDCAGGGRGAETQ
Particulars: protein: recombinant; tags: N-terminal GST; dsDNA, one strand shown. In short, it runs like this:
as §1

In the next assay the target is T5, ELF3 (Homo sapiens, UniProt P78545 1-371).
T5 sequence: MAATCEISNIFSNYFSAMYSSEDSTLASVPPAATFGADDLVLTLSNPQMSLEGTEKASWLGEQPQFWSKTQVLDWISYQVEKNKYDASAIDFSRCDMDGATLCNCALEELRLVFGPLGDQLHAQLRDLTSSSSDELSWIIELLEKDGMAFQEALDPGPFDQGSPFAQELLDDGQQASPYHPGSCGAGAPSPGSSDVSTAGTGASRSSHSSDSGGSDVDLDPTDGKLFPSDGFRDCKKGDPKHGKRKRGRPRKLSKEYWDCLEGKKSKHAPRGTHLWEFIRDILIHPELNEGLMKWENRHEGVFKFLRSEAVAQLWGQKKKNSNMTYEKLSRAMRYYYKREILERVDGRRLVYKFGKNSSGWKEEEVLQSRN
The note with it: protein: recombinant; tags: N-terminal GST; dsDNA, one strand shown. In short, it runs like this:
as §1

Another assay addresses CRX (Homo sapiens, UniProt O43186 1-299). The note with it: protein: recombinant; tags: N-terminal GST; dsDNA, one strand shown. In short, it runs like this: as §1
A further assay deals with ETV1 (Homo sapiens, UniProt P50549 1-477). The note with it: protein: recombinant; tags: N-terminal GST; dsDNA, one strand shown. In short, it runs like this:
as §1

In another assay the target is T6, ERF (Homo sapiens, UniProt P50548 1-548).
T6 sequence: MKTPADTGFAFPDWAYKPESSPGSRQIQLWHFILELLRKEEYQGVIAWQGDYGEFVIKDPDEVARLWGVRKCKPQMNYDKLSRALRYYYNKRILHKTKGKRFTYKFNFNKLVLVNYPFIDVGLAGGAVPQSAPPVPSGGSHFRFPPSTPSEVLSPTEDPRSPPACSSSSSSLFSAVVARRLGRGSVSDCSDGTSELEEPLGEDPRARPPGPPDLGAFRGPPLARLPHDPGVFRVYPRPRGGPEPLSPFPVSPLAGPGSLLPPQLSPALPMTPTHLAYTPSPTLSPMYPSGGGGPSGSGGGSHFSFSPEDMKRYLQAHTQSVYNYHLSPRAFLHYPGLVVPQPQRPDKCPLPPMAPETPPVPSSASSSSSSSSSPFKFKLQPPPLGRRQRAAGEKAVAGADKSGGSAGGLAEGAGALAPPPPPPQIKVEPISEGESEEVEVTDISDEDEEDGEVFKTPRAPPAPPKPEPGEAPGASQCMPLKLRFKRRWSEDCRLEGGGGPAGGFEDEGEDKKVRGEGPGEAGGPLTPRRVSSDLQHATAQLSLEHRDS
Particulars: protein: recombinant; tags: N-terminal GST; dsDNA, one strand shown. In short, it runs like this:
as §1

A further assay concerns the target T7, ETV3L (Homo sapiens, UniProt Q6ZN32 1-361).
T7 sequence: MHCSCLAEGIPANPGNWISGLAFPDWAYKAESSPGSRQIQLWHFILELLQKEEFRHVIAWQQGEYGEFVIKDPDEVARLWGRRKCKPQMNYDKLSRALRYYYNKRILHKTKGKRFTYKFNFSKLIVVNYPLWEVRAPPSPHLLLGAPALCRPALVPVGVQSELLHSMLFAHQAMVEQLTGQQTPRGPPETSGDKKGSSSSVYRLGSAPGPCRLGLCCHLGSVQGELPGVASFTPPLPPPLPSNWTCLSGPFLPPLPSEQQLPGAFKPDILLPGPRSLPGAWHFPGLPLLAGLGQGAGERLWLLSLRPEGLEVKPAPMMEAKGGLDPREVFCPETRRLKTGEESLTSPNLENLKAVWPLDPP
Particulars: protein: recombinant; tags: N-terminal GST; dsDNA, one strand shown. In short, it runs like this: as §1

The next assay deals with T8, ETS2 (Homo sapiens, UniProt P15036 1-469).
T8 sequence: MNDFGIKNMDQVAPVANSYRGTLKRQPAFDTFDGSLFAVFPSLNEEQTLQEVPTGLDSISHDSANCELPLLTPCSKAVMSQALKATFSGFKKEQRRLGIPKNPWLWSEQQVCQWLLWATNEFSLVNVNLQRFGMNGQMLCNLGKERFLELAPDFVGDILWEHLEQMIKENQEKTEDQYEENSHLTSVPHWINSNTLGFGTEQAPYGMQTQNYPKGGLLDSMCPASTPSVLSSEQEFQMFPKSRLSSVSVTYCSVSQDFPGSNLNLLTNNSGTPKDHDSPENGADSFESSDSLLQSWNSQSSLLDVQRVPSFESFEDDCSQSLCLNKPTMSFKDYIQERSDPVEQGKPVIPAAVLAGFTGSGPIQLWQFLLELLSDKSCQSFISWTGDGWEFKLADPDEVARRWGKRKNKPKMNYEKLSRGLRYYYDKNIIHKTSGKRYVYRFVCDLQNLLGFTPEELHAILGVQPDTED
The note with it: protein: recombinant; tags: N-terminal GST; dsDNA, one strand shown. In outline: as §1

For a further assay, the target named is T9, SPDEF (Homo sapiens, UniProt O95238 1-335).
T9 sequence: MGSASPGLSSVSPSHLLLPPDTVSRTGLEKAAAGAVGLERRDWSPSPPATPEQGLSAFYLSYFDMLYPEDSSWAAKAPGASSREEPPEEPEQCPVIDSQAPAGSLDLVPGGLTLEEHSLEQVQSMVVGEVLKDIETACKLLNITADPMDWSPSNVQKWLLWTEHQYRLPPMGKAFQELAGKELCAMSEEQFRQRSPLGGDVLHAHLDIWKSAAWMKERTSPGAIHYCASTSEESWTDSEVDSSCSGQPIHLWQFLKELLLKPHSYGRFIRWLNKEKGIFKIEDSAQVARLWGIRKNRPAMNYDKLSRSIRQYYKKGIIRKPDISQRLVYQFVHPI
Particulars: protein: recombinant; tags: N-terminal GST; dsDNA, one strand shown. In outline:
as §1

The next assay concerns the target T10, ETV7 (Homo sapiens, UniProt Q9Y603 1-341).
T10 sequence: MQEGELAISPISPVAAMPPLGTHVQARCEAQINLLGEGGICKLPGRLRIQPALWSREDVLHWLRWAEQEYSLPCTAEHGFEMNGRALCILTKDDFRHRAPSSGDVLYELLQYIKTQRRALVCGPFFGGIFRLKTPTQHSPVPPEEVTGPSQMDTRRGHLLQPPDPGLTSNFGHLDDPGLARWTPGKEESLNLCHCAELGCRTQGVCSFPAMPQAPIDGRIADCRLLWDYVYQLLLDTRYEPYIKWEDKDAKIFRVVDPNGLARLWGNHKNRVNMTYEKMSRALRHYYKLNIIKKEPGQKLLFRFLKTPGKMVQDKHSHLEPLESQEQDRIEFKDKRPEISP
Particulars: protein: recombinant; tags: N-terminal GST; dsDNA, one strand shown. In outline:
as §1

For a further assay, the target named is T11, ELF5 (Homo sapiens, UniProt Q9UKW6-2 1-255).
T11 sequence: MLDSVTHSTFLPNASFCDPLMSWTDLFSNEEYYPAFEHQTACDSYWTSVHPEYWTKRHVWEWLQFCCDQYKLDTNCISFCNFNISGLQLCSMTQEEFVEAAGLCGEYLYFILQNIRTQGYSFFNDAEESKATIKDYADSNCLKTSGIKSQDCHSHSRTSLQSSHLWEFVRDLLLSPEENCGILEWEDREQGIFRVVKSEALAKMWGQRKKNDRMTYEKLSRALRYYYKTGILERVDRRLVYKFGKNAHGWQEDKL
Particulars: protein: recombinant; tags: N-terminal GST; dsDNA, one strand shown. In outline:
as §1

In the next assay the target is T12, ETV3 (Homo sapiens, UniProt P41162-2 1-143).
T12 sequence: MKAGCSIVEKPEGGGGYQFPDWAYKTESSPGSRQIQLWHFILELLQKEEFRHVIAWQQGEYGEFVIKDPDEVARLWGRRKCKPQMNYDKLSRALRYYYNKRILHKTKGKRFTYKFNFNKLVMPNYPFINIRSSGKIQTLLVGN
The note with it: protein: recombinant; tags: N-terminal GST; dsDNA, one strand shown. In short, it runs like this: as §1

The target in the next assay is ETV6 (Homo sapiens, UniProt P41212 1-452). Particulars: protein: recombinant; tags: N-terminal GST; dsDNA, one strand shown. In short, it runs like this: as §1
Chain of ETV6 (P41212 whole entry): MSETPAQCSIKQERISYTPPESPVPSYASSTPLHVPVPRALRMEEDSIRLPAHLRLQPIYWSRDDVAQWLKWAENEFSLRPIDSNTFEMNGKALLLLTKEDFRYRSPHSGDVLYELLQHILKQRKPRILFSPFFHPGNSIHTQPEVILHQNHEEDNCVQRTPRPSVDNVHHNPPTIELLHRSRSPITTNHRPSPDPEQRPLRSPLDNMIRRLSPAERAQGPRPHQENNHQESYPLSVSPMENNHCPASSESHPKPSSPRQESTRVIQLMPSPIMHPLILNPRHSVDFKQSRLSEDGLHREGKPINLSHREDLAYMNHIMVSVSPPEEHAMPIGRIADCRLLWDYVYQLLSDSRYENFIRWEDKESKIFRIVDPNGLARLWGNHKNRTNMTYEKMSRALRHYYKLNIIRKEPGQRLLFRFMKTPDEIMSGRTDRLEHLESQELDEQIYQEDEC

Chain of ETV1 (P50549 whole entry): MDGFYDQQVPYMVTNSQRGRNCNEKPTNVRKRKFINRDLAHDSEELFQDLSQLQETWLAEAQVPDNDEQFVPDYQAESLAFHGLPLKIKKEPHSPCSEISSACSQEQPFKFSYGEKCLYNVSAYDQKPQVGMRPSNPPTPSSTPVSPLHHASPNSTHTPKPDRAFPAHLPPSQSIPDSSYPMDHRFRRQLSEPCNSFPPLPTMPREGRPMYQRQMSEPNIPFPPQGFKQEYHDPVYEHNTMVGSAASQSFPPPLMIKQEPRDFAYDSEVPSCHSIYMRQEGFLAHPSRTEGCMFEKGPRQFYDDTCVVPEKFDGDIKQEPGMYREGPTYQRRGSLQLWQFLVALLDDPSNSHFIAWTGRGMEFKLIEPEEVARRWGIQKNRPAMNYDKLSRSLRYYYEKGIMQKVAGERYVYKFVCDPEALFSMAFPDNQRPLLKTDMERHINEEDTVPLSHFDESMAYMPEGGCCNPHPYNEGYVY
Chain of ETV5 (P41161 whole entry): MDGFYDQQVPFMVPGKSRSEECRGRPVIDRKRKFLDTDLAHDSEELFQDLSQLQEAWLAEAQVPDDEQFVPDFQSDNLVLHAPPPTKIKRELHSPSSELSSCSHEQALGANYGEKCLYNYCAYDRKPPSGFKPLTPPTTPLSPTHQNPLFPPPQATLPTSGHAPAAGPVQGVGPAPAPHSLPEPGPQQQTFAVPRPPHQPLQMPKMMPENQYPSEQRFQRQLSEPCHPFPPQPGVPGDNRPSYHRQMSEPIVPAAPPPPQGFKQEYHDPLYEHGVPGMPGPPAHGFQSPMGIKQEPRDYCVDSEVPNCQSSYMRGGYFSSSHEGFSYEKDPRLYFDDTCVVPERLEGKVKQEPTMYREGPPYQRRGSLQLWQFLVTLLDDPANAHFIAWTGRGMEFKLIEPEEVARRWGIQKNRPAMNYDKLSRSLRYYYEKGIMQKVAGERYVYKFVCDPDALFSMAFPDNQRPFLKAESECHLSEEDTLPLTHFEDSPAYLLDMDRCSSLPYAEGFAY
Chain of CRX (O43186 whole entry): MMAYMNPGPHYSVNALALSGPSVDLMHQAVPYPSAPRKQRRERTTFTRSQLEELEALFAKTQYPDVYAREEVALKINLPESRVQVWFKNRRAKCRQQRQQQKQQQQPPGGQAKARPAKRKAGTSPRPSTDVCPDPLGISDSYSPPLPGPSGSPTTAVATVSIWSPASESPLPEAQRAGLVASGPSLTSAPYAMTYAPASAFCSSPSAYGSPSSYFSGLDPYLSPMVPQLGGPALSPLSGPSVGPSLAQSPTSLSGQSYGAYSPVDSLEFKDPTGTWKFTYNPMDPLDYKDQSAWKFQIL
Chain of HSF1 (Q00613 whole entry): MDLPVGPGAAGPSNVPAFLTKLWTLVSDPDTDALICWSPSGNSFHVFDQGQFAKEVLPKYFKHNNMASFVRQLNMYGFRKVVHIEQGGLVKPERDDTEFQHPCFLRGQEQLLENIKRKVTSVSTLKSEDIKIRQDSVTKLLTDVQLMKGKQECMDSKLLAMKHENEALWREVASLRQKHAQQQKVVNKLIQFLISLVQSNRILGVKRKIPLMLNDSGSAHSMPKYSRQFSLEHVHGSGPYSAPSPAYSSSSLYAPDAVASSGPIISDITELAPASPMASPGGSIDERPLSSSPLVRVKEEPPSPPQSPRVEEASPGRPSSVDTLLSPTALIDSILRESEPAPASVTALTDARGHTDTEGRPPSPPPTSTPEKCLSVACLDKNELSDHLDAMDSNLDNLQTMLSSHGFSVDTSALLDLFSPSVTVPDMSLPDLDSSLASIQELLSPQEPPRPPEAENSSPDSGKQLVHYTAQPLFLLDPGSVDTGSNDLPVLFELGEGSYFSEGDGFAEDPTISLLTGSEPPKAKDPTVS

Take ATCCCT: the binding signal was 1.3 fold enrichment (6-mer frequency, TF over GST control) with FEV; 1.3 fold enrichment (6-mer frequency, TF over GST control) in the assay with ETV5; 1.64 fold enrichment (6-mer frequency, TF over GST control) in the assay with HSF1; 1.27 fold enrichment (6-mer frequency, TF over GST control) with SPIC; 1.38 fold enrichment (6-mer frequency, TF over GST control) with ELF4; 1.33 fold enrichment (6-mer frequency, TF over GST control) in the assay with ELK4. In addition, the binding signal with ETV2 is 1.13 fold enrichment (6-mer frequency, TF over GST control); with ELF3, 1.22 fold enrichment (6-mer frequency, TF over GST control); in the assay with CRX, 2.17 fold enrichment (6-mer frequency, TF over GST control); with ETV1, 1.21 fold enrichment (6-mer frequency, TF over GST control); in the assay with ERF, 1.33 fold enrichment (6-mer frequency, TF over GST control); with ETV3L, 1.35 fold enrichment (6-mer frequency, TF over GST control). Moreover, the binding signal was 1.23 fold enrichment (6-mer frequency, TF over GST control) in the assay with ETS2; 1.41 fold enrichment (6-mer frequency, TF over GST control) with SPDEF; 1.14 fold enrichment (6-mer frequency, TF over GST control) with ETV7; 1.37 fold enrichment (6-mer frequency, TF over GST control) with ELF5; 1.21 fold enrichment (6-mer frequency, TF over GST control) with ETV3; 1.23 fold enrichment (6-mer frequency, TF over GST control) in the assay with ETV6.
